Results as given in PubChem BioAssay AID1745853 (National Center for Advancing Translational Sciences (NCATS), 2022).
Hit rate of the full screen: of about 25,000 compounds, about 970 (3.9%) were called active. Roughly 8% stayed inconclusive and do not appear here. The sample holds actives, similar compounds and a random draw of the others, so the mix is not that of the screen. The rule behind the calls is not given here.

How the values were obtained:
Assay in all cases: Primary Screen for Target Class Profiling of Small Molecule Inhibitors of Methyltransferases
[1] = target: Catechol O-methyltransferase (Homo sapiens) (UniProt P21964); conditions: purified enzyme, MTase-Glo SAH luminescence; activity change, negative = inhibition: at 40 µM, stronger effect = lower value; outcome: 40 uM
Catechol O-methyltransferase (Homo sapiens), sequence (P21964 whole entry, looked up): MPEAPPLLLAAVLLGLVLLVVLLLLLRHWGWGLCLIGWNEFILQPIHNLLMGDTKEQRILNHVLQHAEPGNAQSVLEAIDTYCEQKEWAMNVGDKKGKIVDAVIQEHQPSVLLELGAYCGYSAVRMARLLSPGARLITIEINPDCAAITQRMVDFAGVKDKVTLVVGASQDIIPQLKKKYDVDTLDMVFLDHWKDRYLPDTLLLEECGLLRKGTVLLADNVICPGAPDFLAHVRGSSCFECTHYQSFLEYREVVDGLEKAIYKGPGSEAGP
Excerpt: (§1) PI: Matthew D. Hall Ph.D. and Quinlin M. Hanson Ph.D.
(§2) National Center for Advancing Translational Sciences (NCATS)
(§3) National Institute of Health (NIH), Rockville, MD
(§4) Target class profiling (TCP) is a chemical biology approach amenable to investigating understudied biological targets. TCP is achieved by developing a generalizable assay platform and applying it to screen a curated set of compound libraries against representative members of a target class. Small molecule methyltransferases (SMMTase) are a subclass of methyltransferase that act on metabolites to modulate signaling pathways, metabolize xenobiotics, or balance the available methyl pool. We screened four curated libraries totaling 27,574 unique compounds against the SMMTases nicotinamide N-methyltransferase (NNMT), phenylethanolamine N-methyltransferase (PNMT), histamine N-methyltransferase (HNMT), glycine N-methyltransferase (GNMT), catechol O-methyltransferase (COMT), and guanidinoacetate N-methyltransferase (GAMT). The data generated by this TCP can be leveraged for informed tool molecule development. For example, in the associated publication we identified a chemotype of HNMT-selective inhibitors. Additionally, we identified a putative SMMTase-selective inhibitor with potential as a tool molecule for studying broader methyltransferase biology.
(§5) High-through put screening assays were developed at the National Center for Advancing Translational Science (NCATS) for the enzymes NNMT, PNMT, HNMT, GNMT, COMT, and GAMT. Enzymatic activity was measured as a function of SAM cofactor conversion using the MTase Glo kit (Promega) for all enzymes. All assays were performed in 1536-well format with substrates and SAM concentrations at KM values. Enzyme concentration and assay timing were optimized for 10-20% SAM conversion. Initial screening of 27,574 compounds was done as single-point assays using the highest compound concentration (40 uM). […] These compounds were replated in 11-point dose response and assayed against NNMT, PNMT, HNMT, GNMT, COMT, GAMT, and a counter-assay. The IC50 and efficacy (maximal response) values were determined for each dose-response curve. These values are also accounted for in the area under the curve (AUC) values.
(§6) PROTOCOL TABLE (as described by Inglese J, Shamu CE and Guy RK. 2007)
(§7) SEQUENCE No. (e.g., 1, 2, 3, etc.); […] (e.g., Cells, Incubation, Reagent, etc.); VALUE; DESCRIPTION.
(§8) 1; Reagent; 2 uL; SMMTase Enzyme (2x) in reaction buffer, columns 1- 48.
(§9) 2; Reagent; 1 uL; SAM (4x) in reaction buffer, columns 1-48.
(§10) 3; Controls; 23 nL; DMSO in column 4; sinefungin in DMSO (0 uM - 40 uM) in 7-point 1:2 dilution series (n = 2) in column 2.
(§11) 4; Compounds; 23 nL; Columns 5-48.
(§12) 5; Reagent; 1 uL; Substrate (4x) in reaction buffer, columns 2-48.
(§13) 6; Time; 20-30 min; Incubation.
(§14) 7; Reagent; 1 uL; MTase-Glo reagent (5X), columns 1-48.
(§15) 8; Time; 30 min; Incubation.
(§16) 9; Reagent; 5 uL; MTase-Glo Detection reagent, columns 1-48.
(§17) 10; Time; 30 min; Incubation, luminescence evolution.
(§18) 11; Detection; Luminescence; ViewLux uHTS Microplate Imager (PerkinElmer).
(§19) NOTES (numbers refer to Sequence numbers above)
(§20) 1, 2, 5. White Medium Binding Greiner 1536-well plates (Cat #789175-F, Greiner Bio-One, Monroe, NC); Reaction buffer: 50 mM Tris, pH 8.0, 3 mM MgCl2, 1 mM EDTA, 50 mM NaCl, 1 mM DTT, and 0.1 mg/mL BSA. Evaporation was prevented by covering assay plates with metal lids containing holes to allow gas diffusion.
(§21) 1. Six SMMTase were profiled: HNMT, GNMT, PNMT, COMT, NNMT, GAMT
(§22) 5. The corresponding substrate was used for each enzyme: HNMT - 5.3 uM Histamine; GNMT - >500 uM Glycine; PNMT - 16.2 uM Norephinephrine; COMT - 13.7 uM Norephinephrine; NNMT - 3.8 uM Nicotinamide; GAMT - 2.5 uM Guanidinoacetate.6, 8, 10. Room temperature
(§23) 6. Final reaction conditions: 10 nM COMT, 5 uM SAM, 15 uM norepinephrine, 50 mM Tris, pH 8.0, 3 mM MgCl2, 1 mM EDTA, 50 mM NaCl, 1 mM DTT, and 0.1 mg/mL BSA; refer to tables 2 and S1 for specific timing.
8. […]

[2] = target: Glycine N-methyltransferase (Homo sapiens) (UniProt Q14749); conditions: purified enzyme, MTase-Glo SAH luminescence; measured here: GNMT inhibition; at 40 µM; stronger effect = lower value
Glycine N-methyltransferase (Homo sapiens), sequence (Q14749 whole entry, looked up): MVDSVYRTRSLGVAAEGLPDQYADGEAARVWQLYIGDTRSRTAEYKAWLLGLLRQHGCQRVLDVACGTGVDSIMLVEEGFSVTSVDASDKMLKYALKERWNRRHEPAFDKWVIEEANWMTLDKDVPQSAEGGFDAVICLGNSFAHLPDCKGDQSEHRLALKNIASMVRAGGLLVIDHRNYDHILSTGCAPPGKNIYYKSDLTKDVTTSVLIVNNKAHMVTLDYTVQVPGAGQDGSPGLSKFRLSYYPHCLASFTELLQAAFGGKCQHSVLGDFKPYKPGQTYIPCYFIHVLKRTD
Excerpt: as §1, §2, §3, §4, §5, §6, §7, §8, §9, §10, §11, §12, §13, §14, §15, §16, §17, §18, §19, §20, §21, §22, §23
8. […]

[3] = target: Guanidinoacetate N-methyltransferase (Homo sapiens) (UniProt Q14353); conditions: purified enzyme, MTase-Glo SAH luminescence; measured here: GAMT inhibition; at 40 µM; stronger effect = lower value
Excerpt: as §1, §2, §3, §4, §5, §6, §7, §8, §9, §10, §11, §12, §13, §14, §15, §16, §17, §18, §19, §20, §21, §22, §23
8. […]

[4] = target: Histamine N-methyltransferase (Homo sapiens) (UniProt P50135); conditions: purified enzyme, MTase-Glo SAH luminescence; measured here: HNMT inhibition; at 40 µM; stronger effect = lower value
Histamine N-methyltransferase (Homo sapiens), sequence (P50135 whole entry, looked up): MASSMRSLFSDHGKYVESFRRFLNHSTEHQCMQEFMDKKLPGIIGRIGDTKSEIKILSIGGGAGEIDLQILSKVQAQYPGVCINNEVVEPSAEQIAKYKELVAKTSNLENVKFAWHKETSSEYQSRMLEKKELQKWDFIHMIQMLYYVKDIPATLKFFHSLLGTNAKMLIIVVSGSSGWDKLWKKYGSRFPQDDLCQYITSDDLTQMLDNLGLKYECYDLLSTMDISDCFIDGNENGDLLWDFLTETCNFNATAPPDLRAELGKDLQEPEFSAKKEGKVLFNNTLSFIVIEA
Excerpt: as §1, §2, §3, §4, §5, §6, §7, §8, §9, §10, §11, §12, §13, §14, §15, §16, §17, §18, §19, §20, §21, §22, §23
8. […]

[5] = target: Nicotinamide N-methyltransferase (Homo sapiens) (UniProt P40261); conditions: purified enzyme, MTase-Glo SAH luminescence; measured here: NNMT inhibition; at 40 µM; stronger effect = lower value
Nicotinamide N-methyltransferase (Homo sapiens), sequence (P40261 whole entry, looked up): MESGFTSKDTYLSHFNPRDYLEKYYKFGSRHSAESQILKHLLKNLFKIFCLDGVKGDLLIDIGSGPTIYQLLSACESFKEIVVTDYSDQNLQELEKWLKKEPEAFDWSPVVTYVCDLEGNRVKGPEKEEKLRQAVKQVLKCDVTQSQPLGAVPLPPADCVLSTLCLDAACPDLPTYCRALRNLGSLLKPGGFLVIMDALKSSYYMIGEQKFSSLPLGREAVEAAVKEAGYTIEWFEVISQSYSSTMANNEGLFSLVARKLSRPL
Excerpt: as §1, §2, §3, §4, §5, §6, §7, §8, §9, §10, §11, §12, §13, §14, §15, §16, §17, §18, §19, §20, §21, §22, §23
8. […]

[6] = target: Phenylethanolamine N-methyltransferase (Homo sapiens) (UniProt P11086); conditions: purified enzyme, MTase-Glo SAH luminescence; measured here: PNMT inhibition; at 40 µM; stronger effect = lower value
Phenylethanolamine N-methyltransferase (Homo sapiens), sequence (P11086 whole entry, looked up): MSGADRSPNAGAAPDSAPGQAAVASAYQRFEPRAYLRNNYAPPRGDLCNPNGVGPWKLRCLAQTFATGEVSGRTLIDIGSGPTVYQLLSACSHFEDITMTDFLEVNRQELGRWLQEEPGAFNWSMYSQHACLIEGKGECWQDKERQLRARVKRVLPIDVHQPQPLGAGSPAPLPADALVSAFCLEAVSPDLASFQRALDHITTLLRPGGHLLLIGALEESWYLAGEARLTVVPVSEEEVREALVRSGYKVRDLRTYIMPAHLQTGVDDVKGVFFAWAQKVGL
Excerpt: as §1, §2, §3, §4, §5, §6, §7, §8, §9, §10, §11, §12, §13, §14, §15, §16, §17, §18, §19, §20, §21, §22, §23
8. […]
% is set by controls: 0 for no effect and ±100 for the full control effect.

Row | SMILES | activity change, negative = inhibition [1] | activity change, negative = inhibition [2] | activity change, negative = inhibition [3] | activity change, negative = inhibition [4] | activity change, negative = inhibition [5] | activity change, negative = inhibition [6]
1 | O=C(c1coc(CN2CCN(C/C=C/c3ccccc3)CC2)n1)N1CCC[C@H]1CO | 1.4% (inactive) | -0.744% | 2.52% | 0.892% | -2.33% | 15.6%
2 | O=C(CCc1nnc2n(Cc3ccc(Cl)cc3)c(=O)c3ccccc3n12)N1CCN(Cc2ccccc2)CC1 | -0.522% (inactive) | -14.1% | 0.869% | -6.5% | -18.2% | -7.88%
3 | COC(=O)[C@]12C(=O)C(C)=C(O)[C@@]1(C)C(C)=CC1[C@@]34CC[C@@H](OC(C)=O)C(C)(C)C3[C@H](C[C@]12C)OC4=O (stereo partly drawn) | 5.51% (inactive) | 0% | 3.85% | 9.8% | -6.73% | 3.04%
4 | Cn1c(=O)n(C)c2cc(Nc3nc4ccccc4nc3NS(=O)(=O)c3ccc(Cl)cc3)ccc21 | 3.8% (inactive) | 7.68% | -3.35% | -4.47% | 0.13% | -6.48%
5 | COc1cc(NC(=O)CSc2nnc3n(CC(C)C)c(=O)c4ccccc4n23)cc(OC)c1 | 1.19% (inactive) | 0.652% | 4.16% | 4.88% | 0.518% | 1.8%
6 | CSc1cccc(CN(C)Cc2cc3n(n2)CCNC3)c1 | -0.225% (inactive) | -1.46% | -2.55% | -2.05% | -2.62% | -8.63%
7 | O=c1c2ccccc2n2c(=O)n(Cc3cccc(F)c3)nc2n1CCc1ccccc1 | -1.7% (inactive) | -7.42% | -7.2% | 8.21% | -7.17% | -9.52%
8 | Cc1ccccc1CN1C(=O)c2cc(-c3cccs3)nn2CC1(C)C(=O)NC1CCCCC1 (stereo not drawn) | 0.113% (inactive) | -0.305% | 0% | 0.259% | 3.22% | -1.18%
9 | Cc1cccc(NC(=O)CSc2nnc3n(CC(C)C)c(=O)c4ccc(C(=O)NC(C)C)cc4n23)c1 | 2.32% (inactive) | 0.335% | 4.37% | 4.71% | -3.04% | 1.77%
10 | CCCS(=O)(=O)NCC1Cn2cccc2C(=O)N1CCOC (stereo not drawn) | 2.41% (inactive) | 0.792% | -0.491% | 0.026% | -3.41% | 0.672%
11 | CCCn1c(=O)c2cc(Cl)ccc2n2c(SCC(=O)Nc3cccc(Cl)c3)nnc12 | -3.39% (inactive) | -7.66% | -0.122% | 1.87% | -14% | -4.95%
12 | COc1cc(O)c(C(=O)CCc2ccc(O)cc2)c(O[C@@H]2O[C@H](CO)[C@@H](O)[C@H](O)[C@H]2O)c1 | -58.4% (active) | -3.53% | -12.8% | 2.69% | -20.7% | -1.39%
13 | Cn1nccc1C(=O)N1CCC(Cc2nc(C3CC3)n[nH]2)C1 (stereo not drawn) | -2.8% (inactive) | -3.99% | -1.84% | -1.69% | -5.4% | -4.14%
